# Compound activity deposited in PubChem BioAssay by National Center for Advancing Translational Sciences (NCATS).
# Compounds with a hit are over-represented: about 19% of the library has one in this group of screens.
# SW480 rereplic = induces DNA re-replication in SW480 colon adenocarcinoma cells | 340,000 tested, 1.8% active | Potency, µM (doses to about 46.1 µM), for the others: at the highest dose re-replication activation, usual class: activators | SW480 DNA re-replication, Hoechst DNA content imaging, 48 h; note: potency is the fitted concentration of half-maximal effect; % of control where 0% means no effect; nearly all actives have a fitted effect of over 55% in size
#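 Image-based read-out: total Hoechst fluorescence of nuclei (405 nm excitation, 500-530 nm emission), with hits raising the fraction of high-intensity nuclei. SW480 colon cells incubated 48 hr with compounds at 37 C.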
# IL-1B inflam inh = inhibitors of inflammasome signaling (IL-1 beta secretion); THP-1 LPS/ATP IL-1B secretion, AlphaLISA, 16 h; hits give low values; activity change, % at 57.5 µM; 360,000 tested, 4.7% active; in the data active = activity change below about -50%; inconclusive = mostly about -30% to -49%; note: % is set by controls: 0 for no effect and ±100 for the full control effect
#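 Secreted IL-1B measured by AlphaLISA bead assay after 16 h compound exposure of THP-1 cells; compounds (final up to 57.5 uM) added 1 h before LPS (250 ng/mL) and ATP (1.25 mM) stimulation; lower signal means less secretion.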
# BCR signal inh = blocks chronic active B-cell receptor signaling | Potency, µM (doses to about 46.1 µM), for the others: top-dose activity change, negative = inhibition, most hits filed as inhibitors | 340,000 tested, 0.05% active | ABC-DLBCL IkBa-CBG/CBR reporter, luminescence ratio, 4 h; active = well fitted inhibition curve with a large enough effect in the signal ratio, with a control signal flat, not every such curve was filed as active; inconclusive = small, poorly fitted or top-dose-only effect, or effect the other way, or a change in a side signal; the % refers to the signal ratio;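 note: potency is the fitted concentration of half-maximal effect; plate controls were basal doxycycline-induced cells for no effect and cells given 10 µM MG132 for full effect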
#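 Cell line TMD8 (human ABC DLBCL), stably expressing tet-inducible CBG68-IkBa fusion and CBR; IMDM/0.5% FBS; cpd up to 46 uM; dox induction, 4 h, 37C/5% CO2; dual luminescence; green/red ratio; MG132 control.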
# MCF10A rereplic = inducers of DNA re-replication in MCF 10A breast cells; AID 624296; 350,000 tested, 2.9% active; Potency, µM (top dose mostly 46.1 µM), inactives show at the top dose activity, positive = re-replication, usual class: activators; MCF 10A DNA re-replication, Hoechst nuclear intensity, 48 h; note: potency is the fitted concentration of half-maximal effect; % of control where 0% means no effect; nearly all actives have a fitted effect of over 50% in size
# TDP1 cell noCPT = qHTS for Inhibitors of human tyrosyl-DNA phosphodiesterase 1 (TDP1): qHTS in cells in absence of CPT. DT40 Tdp1-/- hTDP1 cells, no CPT, ATP luminescence, 48 h. 420,000 tested, 15% active. Potency, µM (doses to about 46.2 µM), inactives show top-dose activity change, negative = growth inhibition, usual class: inhibitors. AID 686978, 2013; note: potency is the fitted concentration of half-maximal effect; % is set by controls: 0 for no effect and ±100 for the full control effect; nearly all actives have a fitted effect of over 55% in size
#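 Readout: luminescence from CellTiter-Glo after 30 min in the dark at RT. Cells: DT40 Tdp1-/- with stable hTDP1, 400/well. Exposure: compounds alone, ≥48 hr, 37 °C.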
# DT40 TDP1 CPT = growth inhibition of DT40 Tdp1-/-;hTDP1 cells with camptothecin (screen for TDP1 inhibitors); chicken DT40 Tdp1-/-;hTDP1 cells + 20 nM CPT, ATP luminescence, 48 h; Potency, µM (titrated, usually from 46.2 µM), without a hit: at the top dose activity change, negative = growth inhibition, most hits filed as inhibitors; 420,000 tested, 12% active; AID 686979; note: potency is the fitted concentration of half-maximal effect; % is set by controls: 0 for no effect and ±100 for the full control effect; nearly all actives have a fitted effect of over 55% in size
#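 Chicken DT40 Tdp1-/- cells complemented with human TDP1, 400 cells/well, exposed to compounds plus 20 nM camptothecin for at least 48 h at 37 C; viability read as ATP content by CellTiter-Glo luminescence.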
# * = called active by the depositor; i = inactive; ? = inconclusive; . = no result given; [ ] = dose if it differs, or a comment. Unless noted, calls come from the whole dose curve; as a rule, active = well fitted curve in the direction sought with a large enough effect; inconclusive = small, poorly fitted or top-dose-only effect, or another doubt; inactive = no such curve, though single readings can be large; an effect the other way counts as inactive or inconclusive.
SMILES,SW480 rereplic,IL-1B inflam inh,BCR signal inh,MCF10A rereplic,TDP1 cell noCPT,DT40 TDP1 CPT
CCc1cccc(NC(=O)CSC2=Nc3ccccc3N=C(c3ccc(F)cc3)C2)c1,.,.,.,.,13µM*,20.6µM*
COc1cccc(N2CC(NS(=O)(=O)c3cccnc3)CC2=O)c1 (stereo not given),-43.3%,8.7,10.5%,10.7%,-29.2%,-14.5%
O=C(NCc1ccc(Cl)cc1)C1CCCN1C(=O)Nc1ccc(F)cc1 (stereo not given),-1.3%,-7.6,-1.1%,7.3%,8.9%,-12.3%
COC(C(=O)C(O)C(C)O)C1Cc2cc3cc(OC4CC(OC5CC(O)C(O)C(C)O5)C(O)C(C)O4)c(C)c(O)c3c(O)c2C(=O)C1OC1CC(OC2CC(OC3CC(O)C(OC)C(C)O3)C(O)C(C)O2)C(O)C(C)O1 (stereo not given),-9.5%,-88.7*,.,-10.5%,0.146µM*,0.103µM*
COc1ccc(-c2nnc(Nc3ccc(OC)c(C(N)=O)c3)c3ccccc23)cc1,.,.,.,.,16.4µM*,?
CC1CCN(CCNC(=S)Nc2ccc(Cl)cc2)CC1,-5.2%,?,8.7%,-2.2%,-23.4%,?
Cc1cccc(NC(=O)C2CCN(S(=O)(=O)c3ccc4[nH]c5c(c4c3)CCCCC5)CC2)c1,.,.,.,.,?,20.6µM*
COc1cccc(CNC(=O)Cc2csc(NC(=O)Nc3ccccc3OC)n2)c1,-39.7%,-13.6,-1.6%,1.5%,20.6µM*,?
CCOC(=O)Cn1cc(/C=C/[N+](=O)[O-])c2ccccc21,20.6µM*,-50.7*,?,?,23.1µM*,14.6µM*
COc1cc(-c2noc(C)c2/C=C/c2ccc(N)cc2)cc(OC)c1OC,?,97.3,?,?,1.03µM*,1.16µM*
O=C(c1ccc(Cl)cc1)n1nc(-c2ccco2)nc1NCc1cccs1,.,.,.,.,-10.2%,-0.7%
Cc1cc(C)n(C(N)=NC(=O)c2ccccc2)n1,.,18.2,.,.,0.2%,5.6%
COc1ccc(/C=N/Nc2ncnc3sc4c(c23)CCCC4)cc1OC,?,30.1,-4.5%,?,16.4µM*,?
COc1ccc(-c2cnc(SCC(=O)Nc3nc(C(C)(C)C)cs3)n2Cc2ccco2)cc1,-7.8%,-13.8,15.1%,?,20.6µM*,?
Cc1cc(C)c(Cn2c3ccccc3c3cnn(CC(=O)NC4CCC(C)CC4)c(=O)c32)c(C)c1 (stereo not given),.,.,.,.,?,13µM*
COc1ccc(CCNc2nc(-c3cccnc3)cs2)cc1OC,-11.5%,-11.4,-1.8%,27.0%,?,?
COc1ccc(CNC(=O)C(=O)NCC(c2cccs2)S(=O)(=O)c2ccc(C)cc2)cc1 (stereo not given),.,.,8.5%,.,?,0.3%
C[C@H](CO)N1C[C@H](C)[C@@H](CN(C)S(=O)(=O)c2ccccc2)Oc2c(NC(=O)Nc3ccc4c(c3)OCO4)cccc2C1=O,-0.5%,-60.8*,?,2.3%,?,16.4µM*
CCc1cccc(NC(=O)CN(c2ccc(C)cc2)S(=O)(=O)c2cccs2)c1,.,.,.,.,16.4µM*,?
O=C(Nc1cccc(Cl)c1)Nc1cccc(Cl)c1,2.2%,-21.0,?,?,11.6µM*,14.6µM*
Cc1ccc(S(=O)(=O)N2C[C@H]3C(=O)C[C@@H](c4ccccc4)N(S(=O)(=O)c4ccc(C)cc4)[C@H]3C[C@H]2c2ccccc2Cl)cc1,.,-7.3,.,.,-1.7%,-0.1%
COCCN1CC(=O)N(c2cccc(C)c2C)C(c2ccc(Cl)cc2)C1=O (stereo not given),-2.7%,7.7,-0.4%,6.1%,-3.0%,-22.0%
CCOC(=O)c1ccc(NC(=O)Cn2nc(C)c3ccccc3c2=O)cc1,?,38.6,-0.2%,2.1%,10.9%,-2.2%
NCCCCCCCCCCNS(=O)(=O)c1cccc2c(Cl)cccc12,.,.,.,.,12.6µM*,?
COc1ccccc1N/C(N)=N/c1nc(CSc2ccc(C)cc2)cc(=O)[nH]1,0.2%[9.22 µM],87.2,-8.6%,-1.6%,7.31µM*,18.4µM*
SMILES,SW480 rereplic,IL-1B inflam inh,BCR signal inh,MCF10A rereplic,TDP1 cell noCPT,DT40 TDP1 CPT
COc1ccc(C(=O)Nc2nc(CC(=O)NCCc3ccccc3)cs2)cc1,1.5%,-52.3*,-0.1%,18.5%,?,?
CN1CCN(C(=O)/C=C/c2ccc([N+](=O)[O-])o2)CC1,23.6%,-57.8*,-17.3%,20.6µM*,14.6µM*,9.2µM*
COc1ccc(-c2nc3c(c(=O)n(C)c(=O)n3C)n2CC2CC(c3ccccc3)=NO2)cc1OC (stereo not given),0.6%,-6.0,.,8.4%,1.46µM*,10.3µM*
C=CCNCCCCOc1ccccc1-c1ccccc1,13.6%,-84.9*,?,?,?,?
O=C(c1ccc(F)cc1)N1CCN=C1c1ccccc1,13µM*,0.0,0.5%,?,-23.7%,-4.3%
C[C@H](NC(=O)c1ncn2c1C(=O)N(C)CC2)C(=O)OC(C)(C)C,.,-1.3,.,.,-17.0%,-11.5%
COc1ccc(/C=N\Nc2ccc([N+](=O)[O-])cc2[N+](=O)[O-])c(C(=O)O)c1OC,8.2%,-10.1,?,-3.1%,-22.6%,-28.3%
O=C(CSC1=Nc2ccccc2N=C(c2ccc(F)cc2)C1)Nc1cccc(C(F)(F)F)c1,.,.,.,.,23.1µM*,?
COc1ccc(C2=NOC(c3nnc(-c4ccccc4)o3)C2)cc1 (stereo not given),-11.8%,-6.9,.,0.0%,-0.6%,4.1%
Cc1cc(NC(=O)CSC2=NS(=O)(=O)c3ccccc3N2)no1,-0.6%,4.1,1.5%,-1.3%,17.5%,7.4%
Cc1ccc(NC(=O)CSc2ccc(C(N)=O)cc2[N+](=O)[O-])cc1C,17.9%,24.0,3.0%,2.3%[9.22 µM],16.4µM*,10.3µM*
CC1(C(=O)NCc2ccccc2Br)CCN1Cc1ccc2ccccc2c1 (stereo not given),.,-7.4,.,.,?,20.6µM*
CN(C)C(=O)c1ccccc1NC(=O)Cc1cccc2ccccc12,26.0%,6.0,0.9%,3.0%,0.4%,-8.0%
COc1ccc(Cc2c(-c3cccc(Cl)c3)nc3ccc(Br)cn23)c(C)c1,.,79.5,.,.,?,?
COC(=O)c1cc(S(=O)(=O)NCCc2ccc(C)cc2)c[nH]1,-5.4%,-1.1,-0.9%,-4.2%,?,?
Cn1c(=O)c2cc(NC(=O)Cc3ccccc3F)ccc2n1-c1ccc(C(C)(C)C)cc1,.,0.0,.,.,16.4µM*,23.1µM*
Cc1cc(=O)oc2cc(Oc3ccc([N+](=O)[O-])cc3[N+](=O)[O-])ccc12,-36.4%,-104.0*,1.9%,?,4.61µM*,5.17µM*
O=C(NCc1ccco1)/C(=C\c1ccccc1)NC(=O)c1ccccc1,-1.6%,-13.0,0.0%,?,5.5%,-0.9%
CC(=O)Nc1ccc(OC(=O)c2ccc(Br)c([N+](=O)[O-])c2)cc1,13.1%,-147.0*,?,14.6%,-27.3%,-25.0%
